Screening results: PubChem, The Scripps Research Institute Molecular Screening Center
In the library only some 1.1% were active in any assay of this set; here they are far more common.
PKA-R2B activ = activators of human PKA-R2B complex; P22694+P31323; PKA-R2B holoenzyme dissociation, Cy5-IP20 fluorescence polarization; R2B truncated from residue 108, S112A mutant; 0% DMSO only, 100% 113 µM cGMP; activation, % at 11.4 µM; actives 0.079% (n = 340,000); AID 504700;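 active = activation above a cutoff set at the mean over all compounds plus 3 SD, cut at about 18% in these data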;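 note: higher means more holoenzyme dissociation and a rise in polarization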
Target sequence (P31323 whole entry, looked up, other chains not shown, the tested form may be a part): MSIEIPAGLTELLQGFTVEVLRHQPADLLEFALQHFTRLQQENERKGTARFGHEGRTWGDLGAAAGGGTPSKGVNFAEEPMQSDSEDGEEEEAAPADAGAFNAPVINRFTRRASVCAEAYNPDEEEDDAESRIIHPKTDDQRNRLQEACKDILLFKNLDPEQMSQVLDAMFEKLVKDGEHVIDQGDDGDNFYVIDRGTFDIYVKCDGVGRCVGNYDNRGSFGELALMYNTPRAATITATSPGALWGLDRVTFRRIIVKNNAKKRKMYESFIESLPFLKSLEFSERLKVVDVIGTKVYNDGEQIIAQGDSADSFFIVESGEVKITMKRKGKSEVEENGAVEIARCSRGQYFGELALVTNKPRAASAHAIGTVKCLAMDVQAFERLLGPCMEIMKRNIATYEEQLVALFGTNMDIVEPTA
PKA-R1A activ = activates the PKA-R1A holoenzyme complex. PKA-R1A dissociation, Cy5-IP20 fluorescence polarization; scaled: DMSO 0%, 113 µM cGMP 100%. P00514+P68181. AID 504707. actives 0.083% (n = 340,000). activation, % at 11.4 µM;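 active = percent activation above the mean of all tested compounds plus 3 SD, cut at about 19% in these data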;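 note: higher means more PKAc released from R1A so a rise in polarization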
MsrA inhibitor = bovine MsrA inhibition; purified bovine MsrA, absorbance read-out; actives 0.75% (n = 360,000); inhibition, % at 15.5 µM; in the data active = inhibition above about 4.5%
MsrA act = activators of bovine methionine sulfoxide reductase A. purified bovine MsrA, absorbance read-out. activation, % at 10.6 µM. actives 0.3% (n = 360,000); in the data active = activation above about 7.5%
MsrA act confirm = bovine methionine sulfoxide reductase A activation confirmed; shares compounds with MsrA act; purified bovine MsrA, absorbance read-out; actives 12% (n = 1,000); activation, % at 10.6 µM; in the data active = activation above about 4%;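 note: enzyme coupled to thioredoxin and thioredoxin reductase with NADPH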
Numbers stand for hits.

For Cc1ccc(NC(=O)COC(=O)COc2ccc(Cl)cc2)c([N+](=O)[O-])c1 the results were PKA-R2B activ inactive, PKA-R1A activ inactive, MsrA inhibitor inactive, MsrA act 16 and MsrA act confirm inactive.
`CC(Oc1ccc(F)cc1)C(=O)Nc1cccc(-c2nn[nH]n2)c1` (centres undefined) gave PKA-R2B activ inactive, PKA-R1A activ inactive, MsrA inhibitor inactive and MsrA act inactive.
For O=C(N[C@H](Cc1ccccc1)C(=O)NCc1ccc2c(c1)OCO2)[C@H]1O[C@@H](n2ccc(=O)[nH]c2=O)[C@H](O)[C@@H]1O the results were MsrA inhibitor inactive.
For O=C(COC(=O)c1ccc([N+](=O)[O-])s1)NNC(=O)c1ccccc1 the results were PKA-R2B activ inactive, PKA-R1A activ inactive, MsrA act 22 and MsrA act confirm 9.0.
COc1ccccc1NC(=S)NC(=O)C1CC1 was read as PKA-R2B activ inactive, PKA-R1A activ inactive, MsrA inhibitor inactive and MsrA act inactive.
c1ccc(SSc2ccccn2)nc1 was read as PKA-R2B activ inactive, PKA-R1A activ inactive, MsrA act 11 and MsrA act confirm 7.5.
Cc1coc2cc3oc(=O)c(CCC(=O)NCc4ccccn4)c(C)c3cc12 was read as PKA-R2B activ inactive, PKA-R1A activ inactive, MsrA inhibitor inactive and MsrA act inactive.
COc1ccc(C2CC(=O)C(c3ccc(C#N)cc3)=CN2Cc2ccccc2)cc1 (centres undefined) was read as MsrA inhibitor inactive.
O=C(COC(=O)c1ccc([N+](=O)[O-])s1)NCCc1ccccc1 was read as PKA-R2B activ inactive, PKA-R1A activ inactive, MsrA act 26 and MsrA act confirm 16.
Screening O=C(Nc1nnc(-c2ccccc2)o1)C1CCCN1S(=O)(=O)c1cccs1 (centres undefined) returned PKA-R2B activ inactive, PKA-R1A activ inactive, MsrA inhibitor inactive and MsrA act inactive.
For O=C(COC(=O)c1ccc([N+](=O)[O-])s1)NCc1ccc(F)cc1 the results were PKA-R2B activ inactive, PKA-R1A activ inactive, MsrA inhibitor inactive, MsrA act 26 and MsrA act confirm 22.
Screening Cn1c(=O)c2c(nc(NCCCO)n2Cc2cccc(C(F)(F)F)c2)n(C)c1=O returned PKA-R2B activ inactive, PKA-R1A activ inactive, MsrA inhibitor inactive, MsrA act 8.3 and MsrA act confirm inactive.
Screening CC(=O)N1c2ccccc2Sc2ccc3ccccc3c21 returned PKA-R2B activ inactive, PKA-R1A activ inactive, MsrA inhibitor inactive, MsrA act 9.2 and MsrA act confirm inactive.
Screening COc1cc(C(=O)NN=C2c3ccccc3-c3ccccc32)cc(OC)c1OC returned MsrA inhibitor inactive.
`CN(C)CCCn1c2c(c(SCC(=O)Nc3ccc4c(c3)OCCO4)nc1=O)CCCC2` gave PKA-R2B activ inactive, PKA-R1A activ inactive, MsrA inhibitor inactive and MsrA act inactive.
`Cn1c(SCc2cccc(Cl)c2)nc(C(F)(F)F)cc1=O` gave PKA-R2B activ inactive, PKA-R1A activ inactive, MsrA inhibitor inactive, MsrA act 8.4 and MsrA act confirm inactive.
Screening COC(=O)C1=C(C)OC(N)=C(C#N)C1c1ccco1 (centres undefined) returned PKA-R2B activ inactive, PKA-R1A activ inactive, MsrA inhibitor inactive and MsrA act inactive.
Screening COc1ccc(C(=O)Nc2ccc3c(c2)C(=O)c2ccccc2C3=O)cc1OC returned PKA-R2B activ inactive, PKA-R1A activ inactive, MsrA inhibitor inactive and MsrA act inactive.
`Fc1ccc(-c2csc(=S)[nH]2)cc1` gave PKA-R2B activ inactive, PKA-R1A activ inactive, MsrA inhibitor inactive, MsrA act 8.0 and MsrA act confirm inactive.
`Cn1c(=O)c2cc(NC(=O)CCc3ccccc3)ccc2n1Cc1cccc(C(F)(F)F)c1` gave MsrA inhibitor inactive, MsrA act 7.8 and MsrA act confirm inactive.
`O=C(COC(=O)c1ccc([N+](=O)[O-])s1)c1ccc[nH]1` gave PKA-R2B activ inactive, PKA-R1A activ inactive, MsrA inhibitor inactive, MsrA act 27 and MsrA act confirm 9.5.
For CS(=O)(=O)c1ccc(C(=O)Nc2ccc(S(=O)(=O)N3CCCCC3)cc2)cc1 the results were PKA-R2B activ inactive, PKA-R1A activ inactive, MsrA inhibitor inactive, MsrA act 15 and MsrA act confirm inactive.
Screening C=CCn1c(SCCN2CCCC2)nc2c([nH]c3ccccc32)c1=O returned PKA-R2B activ inactive, PKA-R1A activ inactive, MsrA inhibitor inactive, MsrA act 8.4 and MsrA act confirm inactive.
Clc1cc(Cl)cc(CN2CCN(c3ncc(Cc4ccccc4)cn3)CC2)c1 was read as MsrA inhibitor inactive.
`O=C1CN(C(=O)COC(=O)c2ccc([N+](=O)[O-])s2)c2ccccc2N1` gave PKA-R2B activ inactive, PKA-R1A activ inactive, MsrA act 41 and MsrA act confirm 21.
For COC(=O)C1=C(C)N(Cc2ccccc2C(F)(F)F)C(=NCc2ccccc2)NC1c1cccc(C(F)(F)F)c1 (centres undefined) the results were MsrA inhibitor inactive.
`COc1cc(Cl)c(C)cc1NC(=O)CN1C(=O)C2CCCCC2C1=O` (centres undefined) gave PKA-R2B activ inactive, PKA-R1A activ inactive, MsrA inhibitor inactive and MsrA act inactive.
Screening Cc1[nH]nc2c1C(c1ccc(F)cc1)N(c1ccccc1)C2=O (centres undefined) returned MsrA inhibitor inactive.
Screening CCc1cccc(Nc2cc(C)n(-c3cccc(CC)c3)c(=O)c2)c1 returned MsrA inhibitor inactive.
`O=C(N/N=C/C=C/c1ccccc1)c1cccc(Br)c1` gave PKA-R2B activ inactive, PKA-R1A activ inactive, MsrA inhibitor inactive and MsrA act inactive.
For CCC(CC)=NNc1ccc([N+](=O)[O-])cc1[N+](=O)[O-] the results were PKA-R2B activ inactive, PKA-R1A activ inactive, MsrA inhibitor inactive and MsrA act inactive.
N#CCCN(Cc1cccnc1)C(=O)Nc1ccc(Cl)c(Cl)c1 was read as PKA-R2B activ inactive, PKA-R1A activ inactive, MsrA inhibitor inactive, MsrA act 9.1 and MsrA act confirm inactive.
CCC(=O)NCCc1c[nH]c2ccccc12 was read as PKA-R2B activ inactive, PKA-R1A activ inactive, MsrA inhibitor inactive and MsrA act inactive.
`COCc1cccc(-c2csc(C(C)(O)c3ccccc3)n2)c1` (centres undefined) gave MsrA inhibitor inactive and MsrA act inactive.
CC1(c2ccc3c(c2)OCCO3)NC(=O)N(CC(=O)Nc2c(F)cccc2F)C1=O (centres undefined) was read as PKA-R2B activ inactive, PKA-R1A activ inactive, MsrA inhibitor inactive and MsrA act inactive.
Screening CC(NC(=O)Cc1ccsc1)c1ccc(F)cc1 (centres undefined) returned PKA-R2B activ inactive, PKA-R1A activ inactive, MsrA inhibitor inactive and MsrA act inactive.
For COC(=O)C1=NN(c2cccc(C)c2)C2C(=O)N(c3ccccc3OC)C(=O)C12 (centres undefined) the results were PKA-R2B activ inactive, PKA-R1A activ inactive, MsrA inhibitor inactive and MsrA act inactive.
`COc1ccc(C=CC(=O)c2ccc3cc(OC)c(OC)cc3c2)cc1OC` gave PKA-R2B activ inactive, PKA-R1A activ inactive, MsrA inhibitor inactive and MsrA act inactive.
Screening O=C(COC(=O)c1ccc([N+](=O)[O-])s1)NC(=O)NCc1ccccc1 returned PKA-R2B activ inactive, PKA-R1A activ inactive, MsrA inhibitor inactive, MsrA act 15 and MsrA act confirm inactive.
`CCCc1cc2c(OC)ccc(O)c2c(=O)n1C` gave MsrA inhibitor inactive.
